In PubChem BioAssay (NCI):
This is part of a sample that, as a whole, favours compounds with a hit. Of some 79,000 tested, about 15% had one in any assay. Activity calls are given as the source filed them. Cut-off read from the data, not from the text of the source: active = growth inhibition above about 70%; inactive = the rest.

Experiments:
[1] = NCI Yeast Anticancer Drug Screen. Data for the rad52 strain (AID 147);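 note: 0% = growth of vehicle-treated control cultures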; conditions: S. cerevisiae rad52 mutant growth inhibition, active compounds read high
In short: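 Vehicle-treated cultures served as the reference for growth inhibition of compound-exposed yeast bearing a DNA repair mutation.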

[2] = NCI Yeast Anticancer Drug Screen. Data for the wt1 strain (AID 149);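 note: 0% = growth of vehicle-treated wt1 cultures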; conditions: S. cerevisiae wt1 strain (SPY 50644) growth inhibition, active compounds read high
In short: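 Yeast wt1 strain exposed to compounds; growth inhibition measured relative to vehicle-treated controls.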

[3] = NCI Yeast Anticancer Drug Screen. Data for the rad50EPP+ strain (AID 151);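 note: 0% = growth of vehicle-treated control cultures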; conditions: S. cerevisiae rad50 mutant strain, active compounds read high
In short: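 In this screen, rad50EPP+ yeast were exposed to compounds. Growth inhibition was scored against vehicle-treated controls.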

[4] = NCI Yeast Anticancer Drug Screen. Data for the mgt1 strain (AID 153); conditions: S. cerevisiae mgt1 mutant growth inhibition, active compounds read high
In short: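 mgt1 strain exposed; growth vs vehicle control recorded as inhibition.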

[5] = NCI Yeast Anticancer Drug Screen. Data for the rad50 strain (AID 155);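 note: 0% = growth of vehicle-only cultures of the same strain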; conditions: S. cerevisiae rad50 strain growth inhibition, active compounds read high
In short: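 Yeast carrying a defined DNA repair defect were exposed to test compounds, and growth was compared with vehicle-treated controls to give percent inhibition.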

[6] = NCI Yeast Anticancer Drug Screen. Data for the mec2-1 strain (AID 157); conditions: S. cerevisiae mec2-1 strain, active compounds read high
In short: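 Vehicle-treated cultures served as reference for growth inhibition of compound-exposed mec2-1 yeast.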

[7] = NCI Yeast Anticancer Drug Screen. Data for the rad14 strain (AID 159);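 note: 0% = growth of vehicle-treated control cultures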; conditions: S. cerevisiae rad14 strain growth inhibition, active compounds read high
In short: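 Yeast cells carrying a defined DNA-repair defect were exposed to compounds, and growth inhibition was calculated relative to vehicle-treated control cultures.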

[8] = NCI Yeast Anticancer Drug Screen. Data for the sgs1 mgt1 strain (AID 161);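 note: 0% = growth of cultures given vehicle only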; conditions: S. cerevisiae sgs1 mgt1 strain, active compounds read high
In short: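 Read-out: growth inhibition vs vehicle controls. Cells: mutant yeast strain deficient in DNA damage repair.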

[9] = NCI Yeast Anticancer Drug Screen. Data for the CLN2oe strain (AID 163);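 note: 0% = growth of vehicle-only control cultures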; conditions: S. cerevisiae CLN2oe strain, active compounds read high
In short: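 Inhibition relative to vehicle-treated yeast is reported. Cells: strain with genetic alteration in cell-cycle control, grown with compound.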

[10] = NCI Yeast Anticancer Drug Screen. Data for the cln2 rad14 strain (AID 165);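 note: 0% = growth equal to vehicle treated cultures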; conditions: S. cerevisiae cln2 rad14 strain, active compounds read high
In short: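 Each compound was tested on cln2 rad14 yeast. Inhibition of growth was calculated against vehicle-exposed controls.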

[11] = NCI Yeast Anticancer Drug Screen. Data for the bub3 strain (AID 167); conditions: S. cerevisiae bub3 mutant strain, active compounds read high
In short: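 Compounds were applied to a genetically altered yeast strain carrying a cell-cycle control defect. Growth inhibition was scored against vehicle-treated controls.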

[12] = NCI Yeast Anticancer Drug Screen. Data for the wt2 strain (AID 169);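 note: 0% = growth of vehicle-treated yeast cultures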; conditions: S. cerevisiae wt2 strain growth inhibition, active compounds read high
In short: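 Inhibition of yeast growth was determined after compound treatment, normalised to controls receiving only vehicle.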

[13] = NCI Yeast Anticancer Drug Screen. Data for the mlh1 strain (AID 171);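 note: 0% = growth of vehicle-treated control cultures of the same strain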; conditions: S. cerevisiae mlh1 strain growth inhibition, active compounds read high
In short: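 Vehicle-normalised growth inhibition of a repair- or checkpoint-altered yeast strain following compound treatment.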

[14] = NCI Yeast Anticancer Drug Screen. Data for the sgs1 strain (AID 173);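 note: 0% = growth of vehicle-only control cultures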; conditions: S. cerevisiae sgs1 mutant, active compounds read high
In short: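 Screen format: yeast with repair or checkpoint alterations, compound exposure, growth read relative to vehicle.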

[15] = NCI Yeast Anticancer Drug Screen. Data for the mlh1 rad18 strain (AID 175); conditions: S. cerevisiae mlh1 rad18 strain growth inhibition, active compounds read high
In short: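 Vehicle-treated cultures served as the reference for growth inhibition in a yeast strain carrying DNA damage repair alterations exposed to each compound.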

[16] = NCI Yeast Anticancer Drug Screen. Data for the rad18 strain (AID 177); conditions: S. cerevisiae rad18 mutant growth inhibition, active compounds read high
In short: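 Test articles were incubated with altered yeast defective in DNA damage repair. Results are given as inhibition of growth versus vehicle.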

[17] = at 5.0 µM (retest, dose inferred, filed as 0.5)
[18] = at 50.0 µM (retest, dose inferred, filed as 5.0)

Measured: growth inhibition

O=S(=O)(NC1CCCC(c2ccccc2)C1)c1ccccc1 (stereo not drawn)
inactive: [1]; at 1.2 µM 1% | [1]; at 3.7 µM 3% | [1]; at 11.0 µM 3% | [1]; at 33.0 µM 10% | [2]; at 1.2 µM -1% | [2]; at 3.7 µM -4% | [2]; at 11.0 µM 2% | [2]; at 33.0 µM -3% | [2]; at 100.0 µM 50% | [3]; at 1.2 µM -1% | [3]; at 3.7 µM 1% | [3]; at 11.0 µM -1% | [3]; at 33.0 µM 3% | [3]; at 100.0 µM 20% | [4]; at 1.2 µM -3% | [4]; at 3.7 µM -2% | [4]; at 11.0 µM -1% | [4]; at 33.0 µM -2% | [5]; at 1.2 µM 3% | [5]; at 3.7 µM 3% | [5]; [17] -9% | [5]; at 11.0 µM 2% | [5]; at 33.0 µM 11% | [5]; at 50.0 µM 18.2% | [6]; at 1.2 µM -8% | [6]; at 3.7 µM -2% | [6]; [17] -12% | [6]; at 11.0 µM -3% | [6]; at 33.0 µM 0% | [6]; [18] -7% | [6]; at 50.0 µM 24.6% | [7]; at 1.2 µM 1% | [7]; at 3.7 µM 2% | [7]; at 11.0 µM 2% | [7]; at 33.0 µM 4% | [8]; [17] -24% | [8]; [18] 23% | [8]; at 50.0 µM 19.4% | [9]; at 1.2 µM -4% | [9]; at 3.7 µM -4% | [9]; at 11.0 µM 2% | [9]; at 33.0 µM 9% | [10]; [17] -13% | [10]; [18] 16% | [10]; at 50.0 µM 50.8% | [11]; at 1.2 µM 1% | [11]; at 3.7 µM -1% | [11]; [17] -8% | [11]; at 11.0 µM 0% | [11]; at 33.0 µM 15% | [11]; at 50.0 µM 60.8% | [12]; at 1.2 µM -4% | [12]; at 3.7 µM -7% | [12]; at 11.0 µM -3% | [12]; at 33.0 µM -6% | [13]; at 1.2 µM -2% | [13]; at 3.7 µM 0% | [13]; at 11.0 µM -1% | [13]; at 33.0 µM 3% | [14]; at 1.2 µM -4% | [14]; at 3.7 µM 4% | [14]; at 11.0 µM -2% | [14]; at 33.0 µM 1% | [15]; [17] -26% | [15]; at 50.0 µM 57.8% | [16]; at 1.2 µM 0% | [16]; at 3.7 µM -2% | [16]; at 11.0 µM 1% | [16]; at 33.0 µM 3%
active: [1]; at 100.0 µM 90% | [4]; at 100.0 µM 95% | [5]; [18] 71% | [5]; at 100.0 µM 93% | [6]; at 100.0 µM 82% | [7]; at 100.0 µM 96% | [9]; at 100.0 µM 95% | [11]; [18] 76% | [11]; at 100.0 µM 87% | [12]; at 100.0 µM 90% | [13]; at 100.0 µM 82% | [14]; at 100.0 µM 97% | [15]; [18] 76% | [16]; at 100.0 µM 93%

O=C(Nc1cccs1)c1ccccc1
active: [4]; at 100.0 µM 88% | [5]; [18] 82% | [5]; at 50.0 µM 94.8% | [5]; at 100.0 µM 92%
inactive: [1]; at 1.2 µM -5% | [1]; at 3.7 µM -3% | [1]; at 11.0 µM -5% | [1]; at 33.0 µM 3% | [1]; at 100.0 µM 67% | [2]; at 1.2 µM -5% | [2]; at 3.7 µM -6% | [2]; at 11.0 µM -8% | [2]; at 33.0 µM -6% | [2]; at 100.0 µM 48% | [3]; at 1.2 µM -1% | [3]; at 3.7 µM 7% | [3]; at 11.0 µM 10% | [3]; at 33.0 µM 18% | [3]; at 100.0 µM 38% | [4]; at 1.2 µM -1% | [4]; at 3.7 µM -4% | [4]; at 11.0 µM -4% | [4]; at 33.0 µM 5% | [5]; at 1.2 µM -4% | [5]; at 3.7 µM -8% | [5]; [17] -155% | [5]; at 11.0 µM 10% | [5]; at 33.0 µM 42% | [6]; at 1.2 µM -1% | [6]; at 3.7 µM -1%
